This is an account of results in PubChem BioAssay (NCATS).

Assay [1] in a line: qHTS to identify inhibitors of the type 1 interferon - major histocompatibility complex class I in skeletal muscle: primary screen against the NCATS Mechanism Interrogation Plate v5.0 (MIPE) Libary (AID 1347411).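 For activity change, negative = inhibition: plate controls were vehicle for no effect and reference inhibitor for full effect.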 Note: nearly all actives have a fitted effect of over 65% in size. An outline of the steps:
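Seed engineered human myoblasts (HLA-B HiBit) in medium without dexamethasone containing 4 ng/ml IFN-beta; after 1 hr add compound titrations (top 46 uM final). Incubate 24 hrs at 37 C, lyse 10 min with HiBiT reagent, read luminescence.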
Background: Quantitative high-throughput screening tests each substance at several concentrations.

The nature of assay [2]: Primary qHTS for inhibitors of nuclear receptor binding SET domain protein 2 (NSD2) in an isogenic RCH-ACV NSD2 p.E1099K mutant (9B) (AID 1645876). For activity change, negative = viability loss: % is set by controls: 0 for no effect and ±100 for the full control effect. Note: nearly all actives have a fitted effect of over 70% in size.
The nature of assay [3]: Primary qHTS for inhibitors of nuclear receptor binding SET domain protein 2 (NSD2) in an RCH-ACV wild type WT cells (2C) (AID 1645877). For activity change, negative = cell killing: % is set by controls: 0 for no effect and ±100 for the full control effect. Note: nearly all actives have a fitted effect of over 70% in size.
Assay [4] addresses Glutathione peroxidase 1 (Homo sapiens) (UniProt P07203). Briefly: Primary qHTS Assay for Inhibitors of Recombinant Selenoprotein Glutathione Peroxidase 1 (GPX1) (AID 1845191). Note: nearly all actives have a fitted effect of over 65% in size. The gist of the method:
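GR-coupled readout: NADPH consumption tracked by fluorescence, ex 340/em 450 nm, at t=0 and after 15 min at RT. Final mix 10 nM GPX1, 1 mM GSH, 0.5 mM CHP, 0.5 mM NADPH, 100 nM GR, 0.01% BSA, following 30 min enzyme–compound preincubation.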

Assay [5] concerns the target Phospholipid hydroperoxide glutathione peroxidase GPX4 (Homo sapiens) (UniProt P36969). Briefly: Primary qHTS Assay for Inhibitors of Recombinant Selenoprotein Glutathione Peroxidase 4 (GPX4) (AID 1845192). For activity change, negative = inhibition: series mostly up to about 50 µM; % is set by controls: 0 for no effect and ±100 for the full control effect. Note: nearly all actives have a fitted effect of over 65% in size. The conditions noted are these: outcome: dose series up to 50 µM unless noted. An outline of the steps:
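Steps: GPX4 plus compound, 30 min RT; add GR/GSH/NADPH master mix; start with cumene hydroperoxide; read 340/450 nm fluorescence at 0 and 15 min. Finals were 200 nM GPX4, 1 mM GSH, 0.5 mM CHP, 0.5 mM NADPH, 100 nM GR.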

The nature of assay [6]: qHTS drug screen for cell cycle checkpoint inhibitors in PARPi-resistant BRCA-mutant ovarian cancer cell lines. (AID 1963452; calls by dose curve). The conditions noted are these: PEO1/OlaR viability, CellTiter-Glo luminescence, 96 h; for Z-AUC: stronger effect = lower value. The gist of the method: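 PEO1, PEO4 and PEO1/OlaR ovarian cancer cells, 600 per well, exposed 96 h at 37C to a dilution series. Viability read by CellTiter-Glo luminescence, normalized to DMSO and empty wells; activity summarized as Z-AUC.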

[7] abbreviates: measured here: PEO1 parental Z-AUC.

Results filed as inconclusive are left out. Activity calls are given as the source filed them. Unless noted, calls come from the whole dose curve; as a rule, active = well fitted curve in the direction sought with a large enough effect; inconclusive = small, poorly fitted or top-dose-only effect, or another doubt; inactive = no such curve, though single readings can be large; an effect the other way counts as inactive or inconclusive.
Potency is the fitted concentration of half-maximal effect.

Phospholipid hydroperoxide glutathione peroxidase GPX4 (Homo sapiens), sequence (P36969 whole entry, looked up): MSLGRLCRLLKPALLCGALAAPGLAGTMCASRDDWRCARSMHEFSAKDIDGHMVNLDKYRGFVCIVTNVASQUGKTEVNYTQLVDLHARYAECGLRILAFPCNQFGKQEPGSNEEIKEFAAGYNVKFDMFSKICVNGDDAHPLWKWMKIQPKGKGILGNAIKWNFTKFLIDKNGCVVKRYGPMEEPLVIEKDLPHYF
Glutathione peroxidase 1 (Homo sapiens), sequence (P07203 whole entry, looked up): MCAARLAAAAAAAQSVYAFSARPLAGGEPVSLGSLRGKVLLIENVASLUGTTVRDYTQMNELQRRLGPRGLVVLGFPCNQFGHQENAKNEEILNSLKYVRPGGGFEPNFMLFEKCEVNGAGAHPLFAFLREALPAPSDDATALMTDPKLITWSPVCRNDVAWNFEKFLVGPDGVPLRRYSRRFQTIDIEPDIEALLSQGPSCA

As for `NCC(=O)Nc1cncc(-c2nn3c(=O)cc(N4CCNCC4)nc3s2)c1`, the Potency entry in assay [1], in assay [2], in assay [3], in assay [4] and in assay [5] was “inactive” throughout. The Z-AUC in assay [6] is 0.673 (inactive); in assay [6] (setting [7]), 0.487; in assay [6] (measured here: PEO4 Z-AUC), 1.13.
`NC(CC1c2ccccc2Oc2ccccc21)(C(=O)O)C1CC1C(=O)O` (configuration not stated): the Potency entry in assay [1], in assay [2], in assay [3], in assay [4] and in assay [5] was “inactive” in each case. The Z-AUC in assay [6] was -0.154 (inactive); in assay [6] (setting [7]), 0.493; in assay [6] (measured here: PEO4 Z-AUC), 0.591.
As for `COc1ccccc1C(=O)Nc1cc2c(cc1N1CCCCC1)n(C)c(=O)n2C`, the Potency result in assay [1], in assay [2], in assay [3], in assay [4] and in assay [5] was “inactive” throughout. For the same molecule, the Z-AUC in assay [6] was 1.08 (inactive); in assay [6] (setting [7]) it was 0.729; in assay [6] (measured here: PEO4 Z-AUC) it was 0.646.
Take `O=C(O)CC(C(=O)O)n1c(O)c(C2=c3cc(Br)ccc3=NC2=O)sc1=S` (configuration not stated): the Potency entry in assay [1], in assay [2] and in assay [3] was “inactive” in each case. Also, the Potency in assay [4] was 5150 nM (active); in assay [5], 10100 nM (active). For the same molecule, the Z-AUC in assay [6] is 1.23 (inactive); in assay [6] (setting [7]), 0.91; in assay [6] (measured here: PEO4 Z-AUC), 1.08.
As to `Cc1ccc(S(=O)(=O)Nc2cc(-c3ccc(C#N)s3)ccc2C)cc1`, the Potency entry in assay [1], in assay [4] and in assay [5] was “inactive” in each case. Also, the Potency is 46.8 nM (active) in assay [2] and 41.7 nM (active) in assay [3]. Besides, the results for the Z-AUC in assay [6], in assay [6] (setting [7]) and in assay [6] (measured here: PEO4 Z-AUC) were -2.2 (inactive), -2.3 and -2.13, respectively.
On to `C=CC(=O)N1CCC(C2CCNc3c(C(N)=O)c(-c4ccc(Oc5ccccc5)cc4)nn32)CC1` (configuration not stated), for which the Potency entry in assay [1], in assay [4] and in assay [5] was “inactive” in each case. The Potency in assay [2] was 14800 nM (active); in assay [3], 6610 nM (active). Further, the Z-AUC was -0.181 (inactive) in assay [6], -0.23 in assay [6] (setting [7]) and -0.000619 in assay [6] (measured here: PEO4 Z-AUC).
As to `CCO[C@@H]1OC(=O)C[C@@H]1NC(=O)[C@@H]1CCCN2C(=O)CC[C@H](NC(=O)c3nccc4ccccc34)C(=O)N12`, the Potency entry in assay [1], in assay [2], in assay [3], in assay [4] and in assay [5] was “inactive” in each case. The Z-AUC was -0.883 (inactive) in assay [6], -0.455 in assay [6] (setting [7]) and -1.09 in assay [6] (measured here: PEO4 Z-AUC).
In the case of `Cc1[nH]cnc1CN1CCN(C(=O)N[C@@H](CC(C)C)C(=O)O)[C@@H](Cc2ccccc2)C1=O`, the Potency result in assay [1], in assay [2], in assay [3], in assay [4] and in assay [5] was “inactive” throughout. For the same molecule, the results for the Z-AUC in assay [6], in assay [6] (setting [7]) and in assay [6] (measured here: PEO4 Z-AUC) were -0.059 (inactive), 0.199 and 0.0254, respectively.
As for `COCCNc1cc(NC(=O)N2CCCc3cc(CN4CCN(C)CC4=O)c(C=O)nc32)ncc1C#N`, the activity change, negative = inhibition in assay [1] was -1.84% [at 8.44 µM] (inactive). The activity change, negative = viability loss in assay [2] is 3.8% [at 9.23 µM] (inactive). Moreover, the activity change, negative = cell killing in assay [3] was 2.96% [at 9.23 µM] (inactive). Besides, the values for the outcome in assay [4] and in assay [5] were “inactive [at 9.52 µM]” and “inactive [at 9.73 µM]”, respectively. Also, the Z-AUC is 0.715 (inactive) in assay [6], 0.498 in assay [6] (setting [7]) and 0.787 in assay [6] (measured here: PEO4 Z-AUC).
Take `C[C@H]1O[C@H](O[C@H]2[C@H](O)[C@@H](O)[C@@H](O[C@H]3[C@H](O)[C@@H](O)C(O)O[C@@H]3CO)O[C@@H]2CO)[C@H](O)[C@@H](O)[C@@H]1N[C@H]1C=C(CO)[C@@H](O)[C@H](O)[C@H]1O` (some centres not stated): the Potency result in assay [1], in assay [2], in assay [3], in assay [4] and in assay [5] was “inactive” in each case. Moreover, the Z-AUC is 0.621 (inactive) in assay [6], 1.06 in assay [6] (setting [7]) and 0.614 in assay [6] (measured here: PEO4 Z-AUC).
On to `O=C1Cc2cc(C(=O)NC3C[C@H]4CC[C@@H](C3)N4S(=O)(=O)CC3CCN(CCCC(F)(F)F)CC3)c(Cl)cc2N1` (some centres not stated), for which the Potency entry in assay [1], in assay [2], in assay [3], in assay [4] and in assay [5] was “inactive” each time. Further, the Z-AUC was -0.571 (inactive) in assay [6], -0.873 in assay [6] (setting [7]) and -0.957 in assay [6] (measured here: PEO4 Z-AUC).
On to `N#Cc1ccnc(N2C(=O)CC[C@H]2C(=O)N(c2cncc(F)c2)C(C(=O)NC2CC(F)(F)C2)c2ccccc2Cl)c1` (some centres not stated), for which the Potency result in assay [1], in assay [2], in assay [3], in assay [4] and in assay [5] was “inactive” throughout. Further, the Z-AUC in assay [6] was 1.6 (inactive); in assay [6] (setting [7]) it was 0.937; in assay [6] (measured here: PEO4 Z-AUC), 1.33.
On to `CC(C)(C)c1[nH]cnc1/C=c1\[nH]c(=O)/c(=C/c2ccccc2)[nH]c1=O`, for which the Potency result in assay [1], in assay [4] and in assay [5] was “inactive” in each case. For the same molecule, the Potency was 118 nM (active) in assay [2], 118 nM (active) in assay [3] and 174 nM (active) in assay [6]. Further, the Z-AUC in assay [6] (setting [7]) was -2.5; in assay [6] (measured here: PEO4 Z-AUC), -2.52.
Regarding `O=C(NO)c1cnc(N2C[C@H]3C[C@@H]2CN3c2cc(C(F)(F)F)ccn2)nc1`, the Potency is 4660 nM (active) in assay [1], 2950 nM (active) in assay [2] and 2950 nM (active) in assay [3]. Besides, the Potency result in assay [4] and in assay [5] was “inactive” throughout. Further, the values for the Z-AUC in assay [6], in assay [6] (setting [7]) and in assay [6] (measured here: PEO4 Z-AUC) were -1 (inactive), -1.23 and -1.32, respectively.
